SMILES strings stand for the structures. Values joined by “and” are separate entries in the source; they are usually repeats but may differ in a detail not shown here. Equal values may be shown once. A number with no mark means an inactive call. Records with an inconclusive call do not appear. A call without a number means that no potency is given here. Active and inactive are the calls of the source. Unless noted, calls come from the whole dose curve.

Chain of Muscarinic acetylcholine receptor M1 (Homo sapiens) (P11229 whole entry, looked up): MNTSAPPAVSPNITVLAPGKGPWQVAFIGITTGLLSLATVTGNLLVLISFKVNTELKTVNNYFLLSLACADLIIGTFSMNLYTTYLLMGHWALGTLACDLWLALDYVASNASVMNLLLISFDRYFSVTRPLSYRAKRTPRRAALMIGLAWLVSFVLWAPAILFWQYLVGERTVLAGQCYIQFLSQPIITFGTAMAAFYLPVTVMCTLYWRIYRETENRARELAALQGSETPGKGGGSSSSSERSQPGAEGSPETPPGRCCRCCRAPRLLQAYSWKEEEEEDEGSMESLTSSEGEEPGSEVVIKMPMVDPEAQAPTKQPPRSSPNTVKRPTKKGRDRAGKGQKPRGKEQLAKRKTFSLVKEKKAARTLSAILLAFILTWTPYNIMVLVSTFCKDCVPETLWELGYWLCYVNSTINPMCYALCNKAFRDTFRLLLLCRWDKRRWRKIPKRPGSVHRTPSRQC

One assay concerns the target Muscarinic acetylcholine receptor M1 (Homo sapiens) (UniProt P11229). Kind of assay: Cholinergic receptor muscarinic 1 (CHRM1) small molecule agonists, cell-based qHTS assay (AID 1963589). Note: nearly all actives have a fitted effect of over 35% in size. The settings on record: CHRM1-CHO cells, agonist mode, calcium flux fluorescence; series mostly up to 76.8 µM; activation: at the top concentration. The gist of the method: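 Fluorescent calcium dye reports M1 activation in stably transfected CHO cells. Compounds, 15 concentrations, added after 1 h dye loading at 37 C; kinetic reading at 1 sec intervals.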
In the case of `Oc1ccc(C(c2ccc(O)cc2)(C(F)(F)F)C(F)(F)F)cc1`, the Potency result was “inactive”.

Consider `c1ccc2c(c1)CCCC2`, for which the Potency result is “inactive”.

As for `CC(=[OH+])/C=C(/C)[O-].CC(=[OH+])/C=C(\C)[O-].CC(=[OH+])/C=C(\C)[O-].[Al]`, the “activation” value was -0.0169%.

Consider `CCCCCCI`, for which the “activation” value was 3.14%.

In the case of `Oc1ccccc1Cl`, the Potency entry was “inactive”.

With `Oc1cc(Cl)ccc1Cl`, the Potency entry was “inactive”.

In the case of `CC(C)(C)C(=O)Cl`, the “activation” value was 2.43%.

Consider `O=[N+]([O-])c1ccc([As](=O)(O)O)cc1`, for which the Potency entry is “inactive”.

Consider `C=CC1CC=CCC1` (stereo unspecified), for which the “activation” value is -1.21%.

As for `ClC1C(Cl)C(Cl)C(Cl)C(Cl)C1Cl` (stereo unspecified), the Potency result was “inactive”.

Turning to `Cc1cccc([N+](=O)[O-])c1`, the Potency result was “inactive”.

Take `NC(=O)CF`: the “activation” value is 0.0294%.

Turning to `O=C(O)C1C2CCC(O2)C1C(=O)O` (stereo unspecified), the Potency entry is “inactive”.

Consider `COC(=O)c1ccccc1C(=O)OC`, for which the Potency entry is “inactive”.

Turning to `Cc1ccccc1O`, the Potency entry is “inactive”.

For `CCC12COCN1COC2`, the Potency result was “inactive”.

With `C[Si](Cn1cncn1)(c1ccc(F)cc1)c1ccc(F)cc1`, the Potency entry was “inactive”.

As to `CCOC(=O)CC(SP(=S)(OC)OC)C(=O)OCC` (stereo unspecified), the Potency entry is “inactive”.

Take `NCC(O)c1ccc(O)cc1` (stereo unspecified): the Potency result is “inactive”.

Take `COc1ccc2c(c1OC)C(=O)O[C@@H]2[C@H]1c2cc3c(cc2CCN1C)OCO3`: the “activation” value was -1.62%.

With `CC(C)(c1ccc(OCC2CO2)cc1)c1ccc(OCC2CO2)cc1` (stereo unspecified), the Potency result is “inactive”.

On to `C=CCCl`, for which the “activation” value is 0.0812%.

Consider `C/C(=N\NC(=O)Nc1cc(F)cc(F)c1)c1ncccc1C(=O)O`, for which the Potency entry is “inactive”.

With `C=CCOC(N)=O`, the “activation” value was 0.115%.

For the molecule `Cc1ccc2c(c1N)C(=O)c1ccccc1C2=O`, the Potency result is “inactive”.

As for `COP(=O)(OC)C(O)C(Cl)(Cl)Cl` (stereo unspecified), the Potency result is “inactive”.

As for `CN(C)N`, the “activation” value is -0.0279%.

For `O=C(O)C(Br)Br`, the Potency result is “inactive”.

With `c1ccc(P(c2ccccc2)c2ccccc2)cc1`, the Potency result was “inactive”.

With `c1ccc2c(c1)sc1ccccc12`, the Potency entry is “inactive”.

Consider `CCBr`, for which the “activation” value was -0.438%.

System in another assay: not listed separately
The assay is described as follows: cAMP Responsive Elements (CRE) small molecule agonists, cell-based qHTS assay (AID 1963590). The settings on record: CRE-bla HEK293T, beta-lactamase FRET ratio, 3 h; series mostly up to 92.4 µM; activation: at the top concentration. The method in brief: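 Compound exposure lasted 3 h at 37 C/5% CO2 in CRE-bla HEK 293T cells grown in assay medium with 10% dialyzed FBS and 25 mM HEPES. Reporter signal came from LiveBLAzer B/G FRET substrate, 2 h, room temperature.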
Background: Quantitative high-throughput screening tests each substance at several concentrations.
In the case of `c1ccc2c(c1)CCCC2`, the Potency result is “inactive”.

Regarding `CC(=[OH+])/C=C(/C)[O-].CC(=[OH+])/C=C(\C)[O-].CC(=[OH+])/C=C(\C)[O-].[Al]`, the “activation” value was 0.173%.

On to `CCCCCCI`, for which the “activation” value is -2.24%.

`Oc1ccccc1Cl`: the Potency result is “inactive”.

On to `Oc1cc(Cl)ccc1Cl`, for which the Potency entry is “inactive”.

On to `NNC(=S)NN`, for which the “activation” value was -1.24%.

Turning to `O=[N+]([O-])c1ccc([As](=O)(O)O)cc1`, the Potency entry is “inactive”.

`O=C(O)C(F)(F)C(F)(F)C(F)(F)C(F)(F)C(F)(F)C(F)(F)C(F)(F)C(F)(F)F`: the “activation” value was -0.777%.

Turning to `C=CC1CC=CCC1` (stereo unspecified), the “activation” value was -2.24%.

With `ClC1C(Cl)C(Cl)C(Cl)C(Cl)C1Cl` (stereo unspecified), the Potency result was “inactive”.

For the molecule `Cc1cccc([N+](=O)[O-])c1`, the Potency entry is “inactive”.

For the molecule `NC(=O)CF`, the “activation” value was -0.484%.

For `O=C(O)C1C2CCC(O2)C1C(=O)O` (stereo unspecified), the “activation” value was -3.18%.

Take `COC(=O)c1ccccc1C(=O)OC`: the Potency result is “inactive”.

For `Cc1ccccc1O`, the Potency result is “inactive”.

As for `CCC12COCN1COC2`, the Potency result was “inactive”.

In the case of `Cc1ccccc1CCl`, the “activation” value is -0.133%.

Consider `N#Cc1cc([N+](=O)[O-])ccc1N`, for which the “activation” value was -0.0128%.

Turning to `O=Cc1ccc(Cl)cc1Cl`, the “activation” value is 0.0988%.

For `CCOC(=O)CC(SP(=S)(OC)OC)C(=O)OCC` (stereo unspecified), the “activation” value was 0.0764% [at 42.5 µM].

For `NCC(O)c1ccc(O)cc1` (stereo unspecified), the Potency entry was “inactive”.

On to `COc1ccc2c(c1OC)C(=O)O[C@@H]2[C@H]1c2cc3c(cc2CCN1C)OCO3`, for which the “activation” value is 5.12%.

On to `CC(C)(c1ccc(OCC2CO2)cc1)c1ccc(OCC2CO2)cc1` (stereo unspecified), for which the “activation” value is 4.14%.

On to `C=CCCl`, for which the “activation” value is -0.0394%.

As to `C/C(=N\NC(=O)Nc1cc(F)cc(F)c1)c1ncccc1C(=O)O`, the Potency entry was “inactive”.

As to `C=CCOC(N)=O`, the “activation” value is 0.554%.

On to `COC(=O)NC(=S)Nc1ccccc1NC(=S)NC(=O)OC`, for which the Potency entry was “inactive”.

In the case of `COP(=O)(OC)C(O)C(Cl)(Cl)Cl` (stereo unspecified), the Potency result was “inactive”.

Consider `CN(C)N`, for which the “activation” value was 0.045%.

As to `O=C(O)C(Br)Br`, the Potency result is “inactive”.

For `c1ccc(P(c2ccccc2)c2ccccc2)cc1`, the Potency entry was “inactive”.

On to `CN(C)CCC#N`, for which the Potency entry was “inactive”.

Turning to `c1ccc2c(c1)sc1ccccc12`, the Potency result is “inactive”.

Turning to `CCBr`, the “activation” value was -1.46%.

System in another assay: not listed separately
Kind of assay: cAMP Responsive Elements (CRE) small molecule antagonists, cell-based qHTS assay (AID 1963591; active = well fitted inhibition curve with a large enough effect in the signal ratio in the repeat runs, not every such curve was filed as active; the % refers to the signal ratio; note: potency is the fitted concentration of half-maximal effect). As to conditions: CRE-bla HEK293T, beta-lactamase FRET ratio; series mostly up to 92.4 µM; activity change, negative = inhibition: at the top concentration. The gist of the method: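 Stimulation used NKH477 at a final 0.25 uM for 3 h in compound-treated CRE-bla HEK293T cells, seeded 18 h beforehand. Reporter activity was measured with LiveBLAzer B/G FRET substrate after 2 h at room temperature.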
On to `O=C(Nc1ccc(Br)cc1)c1cc(Br)cc(Br)c1O`, for which the “activity change, negative = inhibition” value was -12.5%.

Take `c1ccc2c(c1)CCCC2`: the Potency result is “inactive”.

`CC(=[OH+])/C=C(/C)[O-].CC(=[OH+])/C=C(\C)[O-].CC(=[OH+])/C=C(\C)[O-].[Al]`: the “activity change, negative = inhibition” value was -2.85%.

Regarding `CCCCCCI`, the “activity change, negative = inhibition” value is -1.6%.

Turning to `Oc1ccccc1Cl`, the Potency entry was “inactive”.

Take `Oc1cc(Cl)ccc1Cl`: the Potency result is “inactive”.

In the case of `CC(C)(C)C(=O)Cl`, the “activity change, negative = inhibition” value was -1.03%.

Regarding `NNC(=S)NN`, the “activity change, negative = inhibition” value was 4.27%.

Regarding `O=[N+]([O-])c1ccc([As](=O)(O)O)cc1`, the “activity change, negative = inhibition” value is 0.914%.

In the case of `O=C(O)C(F)(F)C(F)(F)C(F)(F)C(F)(F)C(F)(F)C(F)(F)C(F)(F)C(F)(F)F`, the “activity change, negative = inhibition” value is 0.0447%.

Regarding `C=CC1CC=CCC1` (stereo unspecified), the “activity change, negative = inhibition” value is -3.9%.

Consider `ClC1C(Cl)C(Cl)C(Cl)C(Cl)C1Cl` (stereo unspecified), for which the Potency entry is “inactive”.

`Cc1cccc([N+](=O)[O-])c1`: the Potency entry was “inactive”.

With `NC(=O)CF`, the “activity change, negative = inhibition” value was -7.6%.

Take `O=C(O)C1C2CCC(O2)C1C(=O)O` (stereo unspecified): the Potency is 27.6 µM (active) and 49.9 µM (active).

With `COC(=O)c1ccccc1C(=O)OC`, the Potency entry was “inactive”.

As to `Cc1ccccc1O`, the Potency entry is “inactive”.

On to `CCC12COCN1COC2`, for which the Potency result is “inactive”.

Turning to `C[Si](Cn1cncn1)(c1ccc(F)cc1)c1ccc(F)cc1`, the “activity change, negative = inhibition” value was 1.1%.

With `Cc1ccccc1CCl`, the “activity change, negative = inhibition” value was 0.605%.

For `N#Cc1cc([N+](=O)[O-])ccc1N`, the “activity change, negative = inhibition” value was 13.8%.

As for `CCOC(=O)CC(SP(=S)(OC)OC)C(=O)OCC` (stereo unspecified), the “activity change, negative = inhibition” value was 11.8% [at 42.4 µM].

As to `NCC(O)c1ccc(O)cc1` (stereo unspecified), the Potency entry is “inactive”.

With `COc1ccc2c(c1OC)C(=O)O[C@@H]2[C@H]1c2cc3c(cc2CCN1C)OCO3`, the “activity change, negative = inhibition” value was 13.4%.

Consider `C=CCCl`, for which the “activity change, negative = inhibition” value was 5.1%.

With `C/C(=N\NC(=O)Nc1cc(F)cc(F)c1)c1ncccc1C(=O)O`, the Potency entry is “inactive”.

With `C=CCOC(N)=O`, the “activity change, negative = inhibition” value is 4.61%.

For the molecule `COC(=O)NC(=S)Nc1ccccc1NC(=S)NC(=O)OC`, the “activity change, negative = inhibition” value is 11.4%.

For the molecule `Cc1ccc2c(c1N)C(=O)c1ccccc1C2=O`, the “activity change, negative = inhibition” value is -2.5%.

As for `COP(=O)(OC)C(O)C(Cl)(Cl)Cl` (stereo unspecified), the “activity change, negative = inhibition” value is -23.2% [at 42.4 µM].

For `CN(C)N`, the “activity change, negative = inhibition” value is -1.42%.

In the case of `O=C(O)C(Br)Br`, the Potency entry was “inactive”.

For the molecule `c1ccc(P(c2ccccc2)c2ccccc2)cc1`, the Potency entry was “inactive”.

Turning to `CN(C)CCC#N`, the Potency entry is “inactive”.

In the case of `c1ccc2c(c1)sc1ccccc12`, the “activity change, negative = inhibition” value was 12% [at 42.4 µM].

With `CCBr`, the “activity change, negative = inhibition” value is -2.36%.
